# Several values for one entry are separate records, joined by “and”; a condition that tells them apart may be missing. Equal values may be shown once. Out of some 5,500 compounds screened, about 2,000 (36%) were called active. Roughly 18% stayed inconclusive and do not appear here. This is one part of the list. A number with no mark means an inactive call. Cut-off read from the data, not from the text of the source: active = normalized growth mostly below about 0.91 (no sharp cut-off); inconclusive = no clear call, values can overlap the other calls; inactive = mostly above about 0.92.
# Test: chemical genetic growth profiling, strain panel (AID 1159580);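 note: tested at 20 µM; growth read once vehicle control cultures reached saturation at 30 °C; 1 = growth at the plate median or of vehicle wells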
# Conditions: S. cerevisiae deletion strains, growth OD
smiles,measurement,setting,value
C[C@H]1C(=O)CCC2[C@]3(C)CC[C@@]4(C)C5CC(C)(C)CC[C@]5(C)CC[C@]4(C)C3CC[C@@]21C (stereo partly drawn),normalized growth,"locus YAL021C, strain ccr4, stronger effect = lower value",0.979
same,normalized growth,"locus YAL026C, strain drs2, stronger effect = lower value",1.02
same,normalized growth,"locus YAL030W, strain snc1, stronger effect = lower value",1
same,normalized growth,"locus YBL061C, strain skt5, stronger effect = lower value",1
same,normalized growth,"locus YBR009C, strain hhf1, stronger effect = lower value",1.02
same,normalized growth,"locus YBR021W, strain FUR4, stronger effect = lower value",0.713 (active)
same,normalized growth,"locus YBR023C, strain chs3, stronger effect = lower value",1
same,normalized growth,"locus YBR171W, strain sec66, stronger effect = lower value",1
same,normalized growth,"locus YBR229C, strain ROT2, stronger effect = lower value",1.02
same,normalized growth,"locus YBR231C, strain swc5, stronger effect = lower value",0.997
same,normalized growth,"locus YBR279W, strain paf1, stronger effect = lower value",1.01
same,normalized growth,"locus YCL011C, strain gbp2, stronger effect = lower value",1.01
same,normalized growth,"locus YCL016C, strain dcc1, stronger effect = lower value",1
same,normalized growth,"locus YCL029C, strain bik1, stronger effect = lower value",0.968
same,normalized growth,"locus YCL061C, strain MRC1, stronger effect = lower value",1.01
same,normalized growth,"locus YCL069W, strain vba3, stronger effect = lower value",1.01
same,normalized growth,"locus YCR088W, strain abp1, stronger effect = lower value",1.01
same,normalized growth,"locus YDL005C, strain med2, stronger effect = lower value",0.995
same,normalized growth,"locus YDL035C, strain GPR1, stronger effect = lower value",0.983
same,normalized growth,"locus YDL040C, strain nat1, stronger effect = lower value",1.01
same,normalized growth,"locus YDL074C, strain BRE1, stronger effect = lower value",0.955
same,normalized growth,"locus YDL101C, strain DUN1, stronger effect = lower value",1.02
same,normalized growth,"locus YDL134C, strain PPH21, stronger effect = lower value",0.97
same,normalized growth,"locus YDL185W, strain tfp1, stronger effect = lower value",1.02
same,normalized growth,"locus YDL192W, strain arf1, stronger effect = lower value",0.901 (active)
same,normalized growth,"locus YDR001C, strain nth1, stronger effect = lower value",1
same,normalized growth,"locus YDR069C, strain doa4, stronger effect = lower value",0.992
same,normalized growth,"locus YDR101C, strain arx1, stronger effect = lower value",0.981
same,normalized growth,"locus YDR137W, strain rgp1, stronger effect = lower value",0.987
same,normalized growth,"locus YDR159W, strain sac3, stronger effect = lower value",0.981
same,normalized growth,"locus YDR162C, strain NBP2, stronger effect = lower value",0.857
same,normalized growth,"locus YDR195W, strain ref2",0.966
same,normalized growth,"locus YDR297W, strain sur2, stronger effect = lower value",0.996
same,normalized growth,"locus YDR318W, strain mcm21, stronger effect = lower value",0.991
same,normalized growth,"locus YDR334W, strain swr1, stronger effect = lower value",1
same,normalized growth,"locus YDR335W, strain msn5, stronger effect = lower value",1.02
same,normalized growth,"locus YDR388W, stronger effect = lower value",1
same,normalized growth,"locus YDR392W, strain spt3, stronger effect = lower value",0.934
same,normalized growth,"locus YDR502C, strain sam2, stronger effect = lower value",0.97
same,normalized growth,"locus YEL003W, strain gim4, stronger effect = lower value",1.01
same,normalized growth,"locus YEL037C, strain rad23, stronger effect = lower value",0.999
same,normalized growth,"locus YEL061C, strain CIN8 (second series), stronger effect = lower value",1.01
same,normalized growth,"locus YEL061C, strain CIN8, stronger effect = lower value",1.02
same,normalized growth,"locus YER015W, strain faa2, stronger effect = lower value",1.01
same,normalized growth,"locus YER016W, strain bim1, stronger effect = lower value",0.994
same,normalized growth,"locus YER110C, stronger effect = lower value",1.01
same,normalized growth,"locus YER111C, strain swi4, stronger effect = lower value",0.998
same,normalized growth,"locus YER155C, strain BEM2 (second series), stronger effect = lower value",0.995
same,normalized growth,"locus YER155C, strain BEM2, stronger effect = lower value",1.03
same,normalized growth,"locus YER167W, strain BCK2, stronger effect = lower value",0.98
same,normalized growth,"locus YFR010W, strain ubp6, stronger effect = lower value",1.01
same,normalized growth,"locus YGL078C, strain dbp3, stronger effect = lower value",1.04
same,normalized growth,"locus YGL086W, strain mad1, stronger effect = lower value",0.974
same,normalized growth,"locus YGL167C, strain pmr1, stronger effect = lower value",1
same,normalized growth,"locus YGL173C, strain kem1, stronger effect = lower value",1.01
same,normalized growth,"locus YGL227W, strain vid30, stronger effect = lower value",1
same,normalized growth,"locus YGL240W, strain doc1, stronger effect = lower value",0.978
same,normalized growth,"locus YGL248W, strain PDE1, stronger effect = lower value",0.978
same,normalized growth,"locus YGL253W, strain hxk2, stronger effect = lower value",1.03
same,normalized growth,"locus YGR135W, strain pre9, stronger effect = lower value",1.01
same,normalized growth,"locus YGR252W, strain gcn5, stronger effect = lower value",0.902
same,normalized growth,"locus YHR013C, strain ard1, stronger effect = lower value",1.01
same,normalized growth,"locus YHR027C, strain rpn1, stronger effect = lower value",1.01
same,normalized growth,"locus YHR030C, strain SLT2, stronger effect = lower value",1.04
same,normalized growth,"locus YHR079C, strain IRE1 (second series), stronger effect = lower value",1.02
same,normalized growth,"locus YHR079C, strain IRE1, stronger effect = lower value",1.04
same,normalized growth,"locus YHR094C, strain hxt1, stronger effect = lower value",1.01
same,normalized growth,"locus YHR129C, strain ARP1, stronger effect = lower value",1
same,normalized growth,"locus YHR142W, strain chs7, stronger effect = lower value",1.03
same,normalized growth,"locus YHR200W, strain rpn10, stronger effect = lower value",0.951
same,normalized growth,"locus YIL066C, strain RNR3, stronger effect = lower value",0.969
same,normalized growth,"locus YIL073C, strain SPO22, stronger effect = lower value",1.02
same,normalized growth,"locus YIL125W, strain kgd1, stronger effect = lower value",1
same,normalized growth,"locus YIR030C, strain dcg1, stronger effect = lower value",1.02
same,normalized growth,"locus YJL092W, strain hpr5, stronger effect = lower value",1.01
same,normalized growth,"locus YJL095W, strain BCK1 (second series), stronger effect = lower value",0.999
same,normalized growth,"locus YJL095W, strain BCK1, stronger effect = lower value",0.936 and 1.01
same,normalized growth,"locus YJL115W, strain asf1, stronger effect = lower value",1
same,normalized growth,"locus YJL129C, strain trk1, stronger effect = lower value",1.01
same,normalized growth,"locus YJL134W, strain LCB3, stronger effect = lower value",1.03
same,normalized growth,"locus YJL154C, strain vps35, stronger effect = lower value",1
same,normalized growth,"locus YJL164C, strain tpk1, stronger effect = lower value",1.01
same,normalized growth,"locus YJL166W, strain qcr8, stronger effect = lower value",1
same,normalized growth,"locus YJL168C, strain set2, stronger effect = lower value",1.02
same,normalized growth,"locus YJL187C, strain SWE1 (second series), stronger effect = lower value",0.995
same,normalized growth,"locus YJL187C, strain SWE1, stronger effect = lower value",1
same,normalized growth,"locus YJR043C, strain POL32, stronger effect = lower value",0.949
same,normalized growth,"locus YJR066W, strain TOR1, stronger effect = lower value",0.984
same,normalized growth,"locus YKL009W, strain mrt4, stronger effect = lower value",1.03
same,normalized growth,"locus YKL068W, stronger effect = lower value",1.02
same,normalized growth,"locus YKL085W, strain MDH1 (second series), stronger effect = lower value",1.01
same,normalized growth,"locus YKL085W, strain MDH1, stronger effect = lower value",1.01
same,normalized growth,"locus YKL160W, strain elf1, stronger effect = lower value",1.01
same,normalized growth,"locus YKL190W, strain CNB1, stronger effect = lower value",1.02
same,normalized growth,"locus YKR001C, strain vps1, stronger effect = lower value",0.876 (active)
same,normalized growth,"locus YKR026C, strain gcn3, stronger effect = lower value",0.999
same,normalized growth,"locus YKR091W, strain srl3, stronger effect = lower value",1.01
same,normalized growth,"locus YLL001W, strain dnm1, stronger effect = lower value",1
same,normalized growth,"locus YLL026W, stronger effect = lower value",1
same,normalized growth,"locus YLL041C, strain sdh2, stronger effect = lower value",1.01
same,normalized growth,"locus YLR027C, strain aat2, stronger effect = lower value",1
same,normalized growth,"locus YLR039C, strain RIC1, stronger effect = lower value",0.738
same,normalized growth,"locus YLR058C, strain SHM2, stronger effect = lower value",0.994
same,normalized growth,"locus YLR102C, strain apc9, stronger effect = lower value",1.02
same,normalized growth,"locus YLR113W, strain HOG1, stronger effect = lower value",0.965
same,normalized growth,"locus YLR221C, strain rsa3, stronger effect = lower value",0.995
same,normalized growth,"locus YLR258W, strain gsy2, stronger effect = lower value",1
same,normalized growth,"locus YLR262C, strain YPT6 (second series), stronger effect = lower value",1.01
same,normalized growth,"locus YLR268W, strain sec22, stronger effect = lower value",0.985
same,normalized growth,"locus YLR320W, strain mms22, stronger effect = lower value",1.01
same,normalized growth,"locus YLR342W, strain FKS1 (second series), stronger effect = lower value",0.992
same,normalized growth,"locus YLR342W, strain FKS1, stronger effect = lower value",1
same,normalized growth,"locus YLR357W, strain rsc2, stronger effect = lower value",0.977
same,normalized growth,"locus YLR370C, strain arc18, stronger effect = lower value",1.02
same,normalized growth,"locus YLR371W, strain rom2, stronger effect = lower value",1
same,normalized growth,"locus YLR384C, strain iki3, stronger effect = lower value",0.978
same,normalized growth,"locus YLR418C, strain cdc73, stronger effect = lower value",0.876
same,normalized growth,"locus YML016C, strain PPZ1, stronger effect = lower value",1.01
same,normalized growth,"locus YML032C, strain rad52, stronger effect = lower value",0.953
same,normalized growth,"locus YML120C, strain ndi1, stronger effect = lower value",0.998
same,normalized growth,"locus YML124C, strain tub3, stronger effect = lower value",1.02
same,normalized growth,"locus YMR058W, strain fet3, stronger effect = lower value",1.02
same,normalized growth,"locus YMR078C, strain ctf18, stronger effect = lower value",1.01
same,normalized growth,"locus YMR125W, strain sto1, stronger effect = lower value",0.995
same,normalized growth,"locus YMR129W, stronger effect = lower value",0.996
same,normalized growth,"locus YMR205C, strain PFK2, stronger effect = lower value",1.02
same,normalized growth,"locus YMR223W, strain ubp8, stronger effect = lower value",0.994
same,normalized growth,"locus YMR231W, strain pep5, stronger effect = lower value",0.996
same,normalized growth,"locus YMR263W, strain SAP30, stronger effect = lower value",1.02
same,normalized growth,"locus YMR307W, strain GAS1, stronger effect = lower value",1.04
same,normalized growth,"locus YNL067W, strain RPL9B, stronger effect = lower value",1.02
same,normalized growth,"locus YNL071W, strain lat1, stronger effect = lower value",1.01
same,normalized growth,"locus YNL153C, strain GIM3, stronger effect = lower value",1.01
same,normalized growth,"locus YNL183C, strain NPR1, stronger effect = lower value",0.981
same,normalized growth,"locus YNL209W, strain ssb2, stronger effect = lower value",1.02
same,normalized growth,"locus YNL233W, strain BNI4, stronger effect = lower value",1.01
same,normalized growth,"locus YNL248C, strain rpa49, stronger effect = lower value",0.919
same,normalized growth,"locus YNL250W, strain rad50, stronger effect = lower value",1.03
same,normalized growth,"locus YNL271C, strain bni1, stronger effect = lower value",1.01
same,normalized growth,"locus YNL298W, strain CLA4, stronger effect = lower value",0.993
same,normalized growth,"locus YNL307C, strain MCK1, stronger effect = lower value",0.984
same,normalized growth,"locus YNL322C, strain KRE1 (second series), stronger effect = lower value",0.985
same,normalized growth,"locus YNR049C, strain mso1, stronger effect = lower value",0.994
same,normalized growth,"locus YNR052C, strain pop2, stronger effect = lower value",0.851 (active)
same,normalized growth,"locus YOL006C, strain TOP1, stronger effect = lower value",0.757
same,normalized growth,"locus YOL012C, strain htz1",1.29
same,normalized growth,"locus YOL147C, strain pex11, stronger effect = lower value",0.987
same,normalized growth,"locus YOR001W, strain rrp6, stronger effect = lower value",0.98
same,normalized growth,"locus YOR061W, strain CKA2, stronger effect = lower value",0.985
same,normalized growth,"locus YOR069W, strain VPS5, stronger effect = lower value",1.01
same,normalized growth,"locus YOR070C, strain gyp1, stronger effect = lower value",0.996
same,normalized growth,"locus YOR080W, strain dia2, stronger effect = lower value",1
same,normalized growth,"locus YOR083W, strain WHI5, stronger effect = lower value",1.01
same,normalized growth,"locus YOR106W, strain vam3, stronger effect = lower value",1.02
same,normalized growth,"locus YOR136W, strain idh2, stronger effect = lower value",0.994
same,normalized growth,"locus YOR144C, strain elg1, stronger effect = lower value",1
same,normalized growth,"locus YOR184W, strain ser1, stronger effect = lower value",0.967
same,normalized growth,"locus YOR231W, strain MKK1, stronger effect = lower value",0.985
same,normalized growth,"locus YOR265W, strain rbl2, stronger effect = lower value",0.993
same,normalized growth,"locus YOR270C, strain vph1, stronger effect = lower value",1.05
same,normalized growth,"locus YOR290C, strain snf2, stronger effect = lower value",0.991
same,normalized growth,"locus YOR316C, strain cot1, stronger effect = lower value",1.01
same,normalized growth,"locus YPL051W, strain arl3, stronger effect = lower value",0.999
same,normalized growth,"locus YPL055C, strain LGE1, stronger effect = lower value",0.938
same,normalized growth,"locus YPL078C, strain atp4, stronger effect = lower value",1.03
same,normalized growth,"locus YPL106C, strain sse1, stronger effect = lower value",0.989
same,normalized growth,"locus YPL240C, strain hsp82, stronger effect = lower value",0.997
same,normalized growth,"locus YPL256C, strain CLN2, stronger effect = lower value",1.05
same,normalized growth,"locus YPR119W, strain clb2, stronger effect = lower value",1.02
same,normalized growth,"locus YPR141C, strain kar3, stronger effect = lower value",1.02
same,normalized growth,"locus YPR163C, strain tif3, stronger effect = lower value",0.993
same,normalized growth,"locus YPR167C, strain met16, stronger effect = lower value",1.01
same,normalized growth,"strain wtn01, stronger effect = lower value",0.948
